SMN2 splice up: SMN2 splice variant enhancement | HEK293 SMN2-luciferase splicing reporter, luminescence, 30-36 h | Potency, µM (top dose mostly 46.1 µM), most hits filed as activators | 210,000 compounds, 2.8% hits; also: nearly all actives have a fitted effect of over 55% in size
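qHTS luciferase splicing reporter: luminescence rises when SMN2 exon 7 is included in transfected HEK293 cells. Compound exposure lasted 30-36 h at 37C, with 4.5 mM final sodium butyrate as control, followed by a ONE-Glo read.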
p53 reactivator: re-activators of mutant p53 | H1299 p53-A138V BP100-luciferase reporter, luminescence, 24 h | AID 504706 | 320,000 compounds, 0.063% hits | Potency, µM (titrated, usually from 92.2 µM), most hits filed as activators; also: nearly all actives have a fitted effect of over 45% in size
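H1299 (p53-null), stable ts p53-A138V + BP100-Luc; 1000 cells/well, Opti-MEM/10% FBS; cpd 4 pt, 1:5; 24 h, 37 deg C, 5% CO2; detection reagent 10 min RT; luminescence.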
NPC1 prom act: NPC1 promoter activation; Huh7 NPC1 promoter luciferase reporter, 24 h; Potency, µM (doses to about 9.22 µM), hits mostly activators; 320,000 compounds, 2.4% hits; AID 485313; also: nearly all actives have a fitted effect of over 60% in size
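Luminescence read-out of NPC1 promoter-driven luciferase in stably transfected Huh7 cells; compounds delivered in DMSO and left 24 h at 37C, 5% CO2, qHTS titration format.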
FLuc modulator: inhibits or activates purified firefly luciferase, miR-21 counter-screen | P08659 | purified FLuc, Km substrates, luminescence inhibition | Potency, µM (top dose mostly 57.5 µM), hits mostly inhibitors | 360,000 compounds, 6.9% hits; also: nearly all actives have a fitted effect of over 55% in size
Target sequence (P08659 whole entry, looked up): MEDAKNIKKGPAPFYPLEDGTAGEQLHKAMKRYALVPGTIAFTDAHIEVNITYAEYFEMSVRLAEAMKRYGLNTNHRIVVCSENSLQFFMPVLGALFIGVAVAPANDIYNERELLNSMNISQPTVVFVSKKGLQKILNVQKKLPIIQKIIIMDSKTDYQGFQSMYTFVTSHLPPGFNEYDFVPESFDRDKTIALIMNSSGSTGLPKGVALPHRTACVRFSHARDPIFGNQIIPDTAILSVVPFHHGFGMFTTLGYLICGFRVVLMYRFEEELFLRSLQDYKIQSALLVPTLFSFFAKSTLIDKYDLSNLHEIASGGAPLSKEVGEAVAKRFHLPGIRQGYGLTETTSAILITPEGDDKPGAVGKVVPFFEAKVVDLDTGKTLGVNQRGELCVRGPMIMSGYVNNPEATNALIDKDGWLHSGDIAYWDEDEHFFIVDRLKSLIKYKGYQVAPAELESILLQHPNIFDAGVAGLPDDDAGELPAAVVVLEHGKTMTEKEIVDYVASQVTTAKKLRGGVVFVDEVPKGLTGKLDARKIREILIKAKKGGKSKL
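Purified P. pyralis luciferase, 10 nM final, with Km-level 10 uM D-luciferin and 10 uM ATP in 50 mM Tris acetate pH 7.5, 10 mM Mg acetate, 0.01% Tween-20, 0.05% BSA; 6-point qHTS titration about 60 µM downward; luminescence read.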
ELG1 genotox: genotoxicity induction in ELG1-luciferase HEK293T cells; Potency, µM (doses to about 46 µM), most hits filed as activators; 330,000 compounds, 1.3% hits; HEK293T ELG1-luciferase reporter, luminescence, 16 h; also: nearly all actives have a fitted effect of over 60% in size
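Cells (2,000/well) expressing the ELG1-luciferase fusion are dosed by pin tool and kept 16 hr at 37 °C, 5% CO2. Signal comes from ONE-Glo luciferase reagent after 30 min at room temperature.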
Rab9 promoter act: Rab9 promoter activation; Huh7 Rab9 promoter-luciferase reporter, luminescence, 24 h; Potency, µM (highest dose often 9.22 µM), most hits filed as activators; 320,000 compounds, 2.8% hits; AID 485297; also: nearly all actives have a fitted effect of over 60% in size
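Cells were plated at 1500 per well in reduced-serum medium with 10% FBS and left 2 h. Compound in DMSO was then added for 24 h at 37 °C. Reporter signal was read by luminescence after 10 min with luciferase detection reagent.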
Each line names hits and unclear results; the compound was inactive in the other large screens. Compounds with a hit are over-represented: about 7.3% of the library has one in this group of screens. Calls follow the shape of the dose curve; as a rule, active = well fitted curve in the direction sought with a large enough effect; inconclusive = small, poorly fitted or top-dose-only effect, or another doubt; inactive = no such curve, though single readings can be large; an effect the other way counts as inactive or inconclusive.

CC(CCc1ccccc1)N1CCN(C)CC1 (stereo unspecified)	none (no result: SMN2 splice up)
COc1ccc(C2=NN(C(=O)COC(=O)c3ccc(NC(=O)CC#N)cc3)C(c3ccco3)C2)cc1 (stereo unspecified)	none (no result: SMN2 splice up)
C=CCn1c(NCc2ccc3c(c2)OCO3)nc2ccccc21	FLuc modulator 15µM
CCOc1ccc2nc(SCC(=O)Nc3ccc4c(c3)OCCO4)[nH]c2c1	FLuc modulator 17µM
COC(=O)c1ccc2c(c1O)C(=O)c1ccccc1C2=O	p53 reactivator inconclusive, FLuc modulator 8.5µM, ELG1 genotox inconclusive
O=C(Nc1ccc(SC(F)F)cc1)c1ccc2nccnc2c1	p53 reactivator inconclusive, NPC1 prom act inconclusive, FLuc modulator 11µM
O=[N+]([O-])c1cc(/C=N/N2CCN(C3c4ccccc4-c4ccccc43)CC2)ccc1Cl	none
Cc1ccc(N[C@H](c2ccccc2)c2ccc3cccnc3c2O)cc1	none (no result: p53 reactivator, NPC1 prom act, FLuc modulator, ELG1 genotox, Rab9 promoter act)
Cn1c(N)c(C(=O)N/N=C/c2ccccc2)sc1=S	none (no result: SMN2 splice up)
CC(C)c1ccc(NC(=O)C2CCN(c3ncnc4c3nc3n4CCCCC3)CC2)cc1	none (no result: SMN2 splice up)
COc1cccc(NC(=O)c2c(F)cccc2F)c1	FLuc modulator inconclusive, ELG1 genotox 10.3µM, Rab9 promoter act inconclusive (no result: SMN2 splice up)
Cc1noc(C)c1C(=O)N1CCC2(CCCN(Cc3nccs3)C2)CC1	none (no result: p53 reactivator, NPC1 prom act, FLuc modulator, ELG1 genotox, Rab9 promoter act)
COc1ccccc1Nc1ncnc2c1nc1n2CCCC1	none (no result: SMN2 splice up, p53 reactivator, NPC1 prom act, ELG1 genotox, Rab9 promoter act)
COc1ccc(C(=O)Nc2cc3c(cc2C(=O)c2ccccc2Cl)OCCO3)cc1	none (no result: p53 reactivator, NPC1 prom act, ELG1 genotox, Rab9 promoter act)
Cc1cc(C(=O)Nc2ccccc2C(=O)O)ccc1NC(=O)COc1ccccc1Cl	none (no result: SMN2 splice up)
Cc1ccc(/C=C/C(=O)N2CCC(c3nc4ccccc4o3)CC2)cc1	FLuc modulator 10.7µM (no result: SMN2 splice up, p53 reactivator, NPC1 prom act, ELG1 genotox, Rab9 promoter act)
CCc1ccn2cc(-c3ccc4c(c3)OCO4)nc2c1	NPC1 prom act inconclusive, FLuc modulator 0.0601µM, ELG1 genotox 0.184µM, Rab9 promoter act inconclusive (no result: SMN2 splice up)
N#C/C(=N\Nc1ccccc1)C(=N)N1CCCCCC1	NPC1 prom act 1.8µM, FLuc modulator 3.4µM, ELG1 genotox inconclusive, Rab9 promoter act 1µM (no result: SMN2 splice up)
CCN(CC)c1ccc(/C=C2\SC(N)=NC2=O)cc1	NPC1 prom act inconclusive, FLuc modulator inconclusive, ELG1 genotox inconclusive, Rab9 promoter act inconclusive (no result: SMN2 splice up)
COc1cc(NC(=O)Cc2cccc3ccccc23)c(C(=O)O)cc1OC	none (no result: SMN2 splice up, p53 reactivator)
O=C(Nc1ncc([N+](=O)[O-])s1)c1ccccc1Br	NPC1 prom act 3.5µM, FLuc modulator inconclusive, Rab9 promoter act inconclusive (no result: SMN2 splice up)
CCOC(=O)c1ccc(NC(=O)CC2C(=O)N(c3ccc(F)cc3)C(=O)N2Cc2ccc(C)cc2)cc1 (stereo unspecified)	none (no result: p53 reactivator, NPC1 prom act, ELG1 genotox, Rab9 promoter act)
O=C1CCN(Cc2ccccc2)CCN1CCOc1ccccc1	NPC1 prom act inconclusive, FLuc modulator 24µM, Rab9 promoter act 3.5µM (no result: SMN2 splice up, p53 reactivator)
Cc1nn(-c2ccccc2)c(/N=C/c2ccccc2O)c1-c1ccccc1	SMN2 splice up 11µM, p53 reactivator inconclusive, NPC1 prom act 2.2µM, ELG1 genotox inconclusive, Rab9 promoter act 2.8µM
O=C(CCC(=O)Nc1ccc(Cl)cc1Cl)N/N=C/c1ccc([N+](=O)[O-])o1	none
COc1ccc(S(=O)(=O)N2CCCC2CNC(=O)C(=O)Nc2ccc(F)cc2)cc1 (stereo unspecified)	none (no result: SMN2 splice up)
CCn1c(C)nc2cc(C(=O)NNC(=S)Nc3ccc(Cl)cc3Cl)ccc21	FLuc modulator inconclusive
Cc1ccccc1NC(=O)c1ccc(CN2CC(=O)N3CCCCC3C2=O)cc1 (stereo unspecified)	none (no result: SMN2 splice up)
O=C1C(C2=NC(c3ccccn3)C3C(=O)N(c4ccc(Cl)cc4Cl)C(=O)C23)=C(O)c2ccccc21 (stereo unspecified)	none (no result: SMN2 splice up)
CCOC(=O)c1sc(NC(=O)c2ccco2)nc1C	p53 reactivator inconclusive, FLuc modulator 11µM, ELG1 genotox inconclusive, Rab9 promoter act inconclusive
Cc1ccc(NC(=O)/C=C2\NC(=O)CS2)cc1	p53 reactivator inconclusive, NPC1 prom act 3.55µM, FLuc modulator 7.57µM, ELG1 genotox 23.1µM, Rab9 promoter act 3.16µM (no result: SMN2 splice up)
CCN(C(=O)CCn1cnc2onc(-c3ccc(F)cc3)c2c1=O)c1ccc(OC)cc1	none (no result: SMN2 splice up, p53 reactivator, NPC1 prom act, ELG1 genotox, Rab9 promoter act)
O=C(/C=C/c1ccc([N+](=O)[O-])cc1)Nc1ncc([N+](=O)[O-])s1	SMN2 splice up 0.5µM, NPC1 prom act 0.05µM, FLuc modulator 0.12µM, ELG1 genotox inconclusive, Rab9 promoter act 0.79µM
O=C(Nc1nc2ccc(Cl)cc2s1)c1ccco1	SMN2 splice up 3.16µM, p53 reactivator inconclusive, NPC1 prom act 0.631µM, FLuc modulator 1.69µM, ELG1 genotox inconclusive, Rab9 promoter act 1.26µM
COc1ccc2c(c1)C1=NN(/C(C)=C/C(C)=O)C(c3cccc(F)c3)C1CC2 (stereo unspecified)	FLuc modulator inconclusive
